# High-throughput results from PubChem.
# BRCA1 expr act = increases BRCA1 expression | MCF7-BRCA1-FFLuc reporter, luminescence, 48 h; response scale: scaled: vehicle 0%, 10 µM genistein 100% | Potency, µM (top dose mostly 46.1 µM), inactives show at the highest dose activation, hits mostly activators | hit rate 1.1% among 380,000 | AID 624202; also: potency is read from the fitted curve at half-maximal effect; nearly all actives have a fitted effect of over 80% in size
#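 First, MCF7-BRCA1-FFLuc cells (2000/well) attach for 2 h; next, compounds are pin-added and incubated 48 h at 37 °C; finally, luciferase reagent is added and luminescence read after 15 min.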
# pAkt inh = inhibitors of Akt phosphorylation. activity change, % for hits at 50 µM. Neuro2A IGF-stimulated pAkt S473 HTRF, 20 min; stronger effect = lower value. hit rate 0.32% among 360,000; in the data active = activity change below about -80%; inconclusive = mostly about -51% to -80%; also: % is scaled to controls: 0 for no effect and ±100 for the full control effect
#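 Single-point screen (50 µM final compound) in Neuro2A cells stimulated 20 min with 6 nM IGF at 37 deg C. After lysis, Ser473-phosphorylated Akt read by HTRF (ex 330 nm, em 615/665 nm) as the 665/615 ratio.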
# A-T KAP1 phos = candidate therapy for ataxia-telangiectasia; Potency, µM (doses to about 57.5 µM), for inactives: at the top dose activation, usual class: activators; F2112 A-T fibroblasts, KAP-1 phosphorylation AlphaLISA; neocarzinostatin DNA damage 30 min before lysis; hit rate 0.19% among 320,000; also: potency is read from the fitted curve at half-maximal effect; % of control where 0% means no effect; nearly all actives have a fitted effect of over 45% in size
#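 ATM-like activity read as KAP-1 phosphorylation via AlphaLISA donor/acceptor antibody pairs after lysis and 6 hr at 25C. Cells were ATM-null patient fibroblasts (F2112, hTERT), dosed 60 min, then exposed to the DSB inducer NCS for 30 min.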
# CCT modulator = modulators of cytosolic chaperonin (CCT/TRiC) activity | purified chaperonin ATPase assay, HTRF ADP detection, 30 min | hit rate 0.3% among 360,000 | activity change, % (no concentration beside the values), hits read low | AID 651819; in the data active = activity change below about -30%; also: % is scaled to controls: 0 for no effect and ±100 for the full control effect
#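 First, chaperonin was dispensed at 40 nM or 20 nM final depending on batch activity. Next, compounds were pinned at 76 uM and ATP added at 10 uM. After 30 min at 37 °C, ADP detection reagents ran 30 min at ambient temperature.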
# MmCpn inh = inhibitors of Methanococcus maripaludis chaperonin TRiC (MmCpn); hit rate 0.031% among 330,000; purified Mm-Cpn ATPase, ADP Transcreener TR-FRET; AID 504842; Potency, µM (top dose mostly 76.9 µM), for inactives: at the highest dose activity, negative = inhibition, hits mostly inhibitors; also: potency is read from the fitted curve at half-maximal effect; % is scaled to controls: 0 for no effect and ±100 for the full control effect; nearly all actives have a fitted effect of over 80% in size
#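 TR-FRET (320 nm excitation; 590 and 665 nm emission) reports ADP made from 10 uM ATP by 25 nM enzyme; compounds were preincubated 10 min, reaction run 30 min, both at 37°C.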
# Numbers without * were called inactive; i = inactive; ? = inconclusive; / = not tested or not shown; [ ] = another dose, or the depositor's remark. Only some compounds are listed: those with a hit (about 1.8% of all), similar ones and a draw of the others. Unless noted, calls follow the shape of the dose curve; as a rule, active = well fitted curve in the direction sought with a large enough effect; inconclusive = small, poorly fitted or top-dose-only effect, or another doubt; inactive = no such curve, though single readings can be large; an effect the other way counts as inactive or inconclusive.
SMILES,BRCA1 expr act,pAkt inh,A-T KAP1 phos,CCT modulator,MmCpn inh
CCOC(=O)N1CCN(C(=O)CSCc2ccccc2)CC1,11µM*,i,1%,-1,0%
COc1ccc(NC(=O)c2ccc(COc3ccccc3)o2)cc1,42%,i,-2%,-4,-1%
S=C(Nc1ccc(Cl)cc1)NC1CCCCC1,86%,i,2%,0,-1%
NC(=Nc1ccccc1)NC(=O)c1nc(Cl)c(N)nc1N,5.6µM*,i,/,1,/
CCc1nnc(NC(=O)c2ccc(COc3ccc(C)cc3)o2)s1,5µM*,i,9%,-1,-6%
COc1ccc(S(=O)(=O)NCC(=O)NCc2cc(=O)n(C)c(=O)n2C)cc1C,0%,i,-6%,-1,1%
CS(=O)(=O)c1ccc(C(=O)OCC(=O)N2CCCC2)cc1[N+](=O)[O-],-45%,/,/,/,/
C=CCn1c(N)c(C(=O)N2CCOCC2)sc1=S,-30%,i,-9%,-1,-1%
O=C1CC(c2ccccc2)Cc2[nH]c(=O)c(C(=O)O)cc21 (stereo not given),12%,/,/,/,/
CCN(CC)/[N+]([O-])=N/Oc1ccc([N+](=O)[O-])cc1[N+](=O)[O-],-1%,/,/,/,/
CCOc1ccc(CNC(=O)CCn2c(=O)oc3ccccc32)cc1OC,5%,-105%*,-10%,-1,-1%
COc1ccc(Cc2nnc(Nc3ccc(C)cc3C)[nH]c2=O)cc1,-6%,-122%*,-4%,-1,2%
COc1cccc(Nc2nc3ccc(OC)cc3s2)c1,4.5µM*,i,8%,-1,-1%
CCCOc1cccc(C(=O)Nc2cc(NC(=O)c3ccco3)ccc2OC)c1,-54%,-107%*,6%,-2,3%
CNC(=O)c1ccc(NC(=O)Nc2ccccc2)cc1,82%,i,-6%,0,-3%
CCOCC(=O)Nc1ccc(C)c(Cl)c1,8%,-129%*,1%,0,-8%
CC(C)OC(=O)c1c(-c2ccccc2)c(-c2ccccc2)nn(C)c1=O,-25%,/,/,/,/
COc1cc(O)oc1C=Nc1ccc(Cl)cc1,16%,-119%*,8%,-1,-1%
Cc1cc[n+](CC(=O)c2ccc(F)cc2)cc1,11%,/,/,/,/
N#Cc1ccc(OC(=O)c2cc(-c3ccc(Cl)cc3)on2)cc1,3%,/,/,/,/
COc1ccc(OC)c(NS(=O)(=O)c2ccc(N3CCCC3=O)cc2)c1,-68%,-115%*,-2%,1,1%
Nc1nc(CSc2n[nH]c(-c3ccccc3)n2)nc(Nc2ccccc2)n1,-33%,i,9%,1,1%
Cc1ccc(Nc2nc(N)nc(CSC(=S)N3CCOCC3)n2)cc1,5µM*,i,-2%,-2,-2%
Cc1ccc(NC(=O)C(=S)NCc2ccco2)cc1,7.1µM*,i,8%,-4,0%
C/C(=N\Nc1nccnc1Cl)c1ccc(F)cc1,8.9µM*,i,11%[11.5 µM],0,-8%
SMILES,BRCA1 expr act,pAkt inh,A-T KAP1 phos,CCT modulator,MmCpn inh
COc1ccccc1CNC(=O)c1ccc2nc(N3CCOCC3)sc2c1,-1%,i,15%,-2,-1%
Cn1c2ccccc2c(=O)c2cc(C#Cc3cccc(N)c3)ccc21,?,i,0%,0,-17%
CCn1c(-c2cc(-c3cc(C)ccc3C)nc3ccccc23)n[nH]c1=S,-21%,i,-3%,-72*,0%
Cc1ccc(-n2c(-c3ccccc3)nsc2=NC#N)cc1,-54%,/,/,/,/
O=C(NCC(Cl)c1ccc2ccccc2c1)c1c(F)cccc1F (stereo not given),13%,i,20µM*,-10,3%
C[n+]1cccc(Br)c1,6%,/,/,/,/
O=C(C[n+]1ccccc1Br)c1ccc(Cl)cc1,3%,/,/,/,/
COc1ccc(C(=O)NCc2ccco2)cc1S(=O)(=O)NC1CC1,2%,i,-5%,0,0%
O=C(O)c1ccc(CSc2nc3ccccc3o2)cc1,14%,i,1%,-2,0%
C[C@@]12CCC=C[C@H]1[C@H](c1ccc(/C=C/c3ccccc3)cc1F)N(Cc1ccccc1)C2=O,-5%,i,40µM*,-1,0%
Cc1cccn2c(=O)c(C=O)c(N3CCSCC3)nc12,3%,i,-1%,1,-5%
CCCCn1c(SCC(=O)Nc2cc(C)on2)nc2ccsc2c1=O,-39%,-101%*,1%,-2,-17%
Cc1ccc(S(=O)(=O)N(Cc2cc3cc4c(cc3[nH]c2=O)OCCO4)CC2CCCO2)cc1 (stereo not given),-23%,-105%*,11%,0,-2%
COc1ccc(OC)c(NC(=O)CSc2nnc(C)n2Cc2ccccc2)c1,5%,/,/,-49*,0%
CC(C)N1CCC(=NNC(=O)c2ccccc2[N+](=O)[O-])CC1,-8%,i,-1%,-2,1%
COc1ccc(C)cc1NC(C)C(=O)c1c[nH]c2ccccc12 (stereo not given),-23%,/,/,/,/
O=C(Cn1c(=S)[nH]c2ccccc21)c1ccccc1,-10%,i,2%,-34*,1%
O=C(O)c1cc2cccc([N+](=O)[O-])c2[nH]1,0%,/,/,/,/
CCc1ccc(NC(=O)c2ccc3nc(N)sc3c2)cc1,11µM*,i,-2%,1,0%
COc1ccc2c(c1)CCc1c-2n[nH]c1C(=O)NCCC(C)C,?,i,12%,-5,1%
O=C(CSc1nc2ccccc2s1)Nc1ccc(N2CCOCC2)c(Cl)c1,-41%,i,7%,0,-4%
COC1Cc2ccccc2N(C(N)=O)c2ccccc21 (stereo not given),-15%,i,/,-4,/
CCc1cccc(N2C(=O)N(CC(=O)NCc3cccc(OC)c3OC)c3ccccc3S2(=O)=O)c1,-29%,/,/,/,/
CC(O)COCC1OC2OC3C(COCC(C)O)OC(OC4C(COCC(C)O)OC(OC5C(COCC(C)O)OC(OC6C(COCC(C)O)OC(OC7C(COCC(C)O)OC(OC8C(COCC(C)O)OC(OC1C(OCC(C)O)C2OCC(C)O)C(OCC(C)O)C8OCC(C)O)C(OCC(C)O)C7OCC(C)O)C(OCC(C)O)C6OCC(C)O)C(OCC(C)O)C5OCC(C)O)C(OCC(C)O)C4OCC(C)O)C(OCC(C)O)C3OCC(C)O (stereo not given),14%,/,/,/,/
Cc1ccc(OCCC(=O)NNC(=O)c2ccc(Br)cc2)cc1,-16%,i,2%,-3,-5%
SMILES,BRCA1 expr act,pAkt inh,A-T KAP1 phos,CCT modulator,MmCpn inh
Cc1ccc(-n2ncc3c(=O)n(CC(=O)NCc4ccco4)cnc32)cc1C,-27%,i,1%,-4,-7%
COc1ccc(-c2cnc3c(NC(C)=O)cc(-c4cccc(C(=O)N(C)C)c4)cn23)cc1OC,-12%,/,/,-33*,/
Cc1ccn2c(NC3CCCCC3)c(-c3cccc(-c4cccc(Cl)c4)c3)nc2c1,-36%,i,25µM*,-1,-1%
Cc1ccc(C(=O)CSc2nc3ccccc3c(=O)n2-c2ccccc2)s1,6%,-100%*,3%,0,-1%
Cn1c(CNc2nc(-c3ccccc3)cs2)nnc1SCC(=O)OC1CCCCC1,-10%,i,-1%,-2,-4%
CCC1(C)Nc2ccccc2C(=O)N1O (stereo not given),-53%,i,1%,0,-3%
CC1CCN(C(=O)c2ccc3ccccc3c2)CC1,2.5µM*,i,3%,0,1%
CC1SCC(NC(=O)c2ccc(Cl)cc2)CS1 (stereo not given),11µM*,i,-4%,0,-1%
